In PubChem BioAssay (NCI) one finds growth data, which are given here for 8 compounds.

This is part of a sample that, as a whole, favours compounds with a hit. Of some 83,000 tested, about 20% had one in any assay.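 Activity criterion: percent growth below 10, measured after cells in 96-well plates were exposed to a single compound concentration for 48 hours.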 A number with no mark means an inactive call. Calls of active or inactive are those of the source.

Among the test systems are SR leukemia; RPMI-8226 leukemia; OVCAR-8 ovarian; OVCAR-5 ovarian; OVCAR-4 ovarian; SK-OV-3 ovarian; IGROV1 ovarian; OVCAR-3 ovarian; HS 578T breast; NCI/ADR-RES ovarian; T-47D breast; BT-549 breast; MDA-MB-435 melanoma; SW-620 colon; MCF7 breast; HCT-116 colon; HCC-2998 colon; KM12 colon.
Assay in all cases: NCI-60 one-dose screen, 48 h (100 = growth as untreated, 0 = no growth, -100 = all killed)
Common to all, as to conditions: 10 µM

Regarding `CC(=O)O[C@H]1CC[C@@]2(C)[C@@H](CC[C@@H]3[C@@H]2CC[C@]2(C)C=C(C=O)C[C@@H]32)C1`, the growth with SR leukemia is 2.16% (active); in the experiment on RPMI-8226 leukemia it was 8.64% (active); in the experiment on OVCAR-8 ovarian, 24.9%; with OVCAR-5 ovarian, 71.8%; in the experiment on OVCAR-4 ovarian, 70.4%; with SK-OV-3 ovarian, 113%. In addition, the growth was 60.2% in the experiment on IGROV1 ovarian; 57.8% in the experiment with OVCAR-3 ovarian; 105% with HS 578T breast; 70.5% in the experiment with NCI/ADR-RES ovarian; 33.6% with T-47D breast; 68.5% with BT-549 breast. The growth in the experiment on MDA-MB-435 melanoma was 57.8%; in the experiment with SW-620 colon, 30.1%; in the experiment on MCF7 breast it was 7.05% (active); with HCT-116 colon it was -19.3% (active); with HCC-2998 colon it was 92.5%; in the experiment with KM12 colon, 107%.

With `CCOC(=O)c1c(Cl)c2c(n1Cc1cccc(OC)c1)-c1oncc1CC2`, the growth in the experiment with SR leukemia was 8.61% (active); in the experiment on RPMI-8226 leukemia, 35.4%; with OVCAR-8 ovarian, 37.4%; with OVCAR-5 ovarian, 74.3%; with OVCAR-4 ovarian, 56.7%; in the experiment with SK-OV-3 ovarian it was 17.2%. Moreover, the growth is 23.5% in the experiment with IGROV1 ovarian; -34.9% (active) in the experiment with OVCAR-3 ovarian; -11.2% (active) in the experiment on HS 578T breast; 1.8% (active) in the experiment with NCI/ADR-RES ovarian; 35.5% with T-47D breast; 21.7% in the experiment with BT-549 breast. The growth is -28% (active) in the experiment with MDA-MB-435 melanoma; 34.5% in the experiment on SW-620 colon; 15.2% in the experiment with MCF7 breast; 18.5% in the experiment with HCT-116 colon; 39.8% with HCC-2998 colon; 25.9% in the experiment with KM12 colon.

Regarding `CC(C)C[C@H](NC(=O)Cn1ccc2ccccc2c1=O)B(O)O`, the growth is 9.81% (active) in the experiment with SR leukemia; 11.9% in the experiment on RPMI-8226 leukemia; 88.2% with OVCAR-8 ovarian; 76.9% in the experiment with OVCAR-5 ovarian; 93.3% with OVCAR-4 ovarian; 96.7% in the experiment with SK-OV-3 ovarian. Also, the growth was 107% in the experiment with IGROV1 ovarian; 42.3% in the experiment on OVCAR-3 ovarian; 90% in the experiment with HS 578T breast; 103% in the experiment on NCI/ADR-RES ovarian; 39.6% in the experiment on T-47D breast; 58.4% in the experiment with BT-549 breast. In addition, the growth in the experiment on MDA-MB-435 melanoma was 3.38% (active); in the experiment with SW-620 colon, 42.8%; with MCF7 breast, 31.4%; in the experiment with HCT-116 colon, 32.3%; in the experiment with HCC-2998 colon, 72.2%; in the experiment with KM12 colon, 93.4%.

Take `COc1cccc2c1C(=O)c1c(O)c3c(c(O)c1C2=O)C[C@@](O)(C(=O)COC(=O)c1ccccc1)C[C@@H]3OC1CC(N)C(O)C(C)O1` (some centres undefined): the growth in the experiment on SR leukemia was -43.7% (active); with RPMI-8226 leukemia, -66.4% (active); in the experiment with OVCAR-8 ovarian it was -77.3% (active); with OVCAR-5 ovarian it was -94.9% (active); with OVCAR-4 ovarian, -87.9% (active); with SK-OV-3 ovarian, -72.8% (active). Further, the growth with IGROV1 ovarian was -75.2% (active); in the experiment with OVCAR-3 ovarian it was -93.6% (active); in the experiment with HS 578T breast, -41.6% (active); with NCI/ADR-RES ovarian, 22.5%; in the experiment on T-47D breast, -71.7% (active); with BT-549 breast, -76.9% (active). The growth in the experiment on MDA-MB-435 melanoma was -97.7% (active); in the experiment with SW-620 colon, -81.9% (active); with MCF7 breast it was -66.2% (active); in the experiment with HCT-116 colon, -75% (active); in the experiment with HCC-2998 colon, -93% (active); in the experiment on KM12 colon, -95.6% (active).

On to `CC(C)c1ncc(CO)n1Cc1c(Cl)cccc1Cl`, for which the growth is 97.4% with SR leukemia; 97.6% with RPMI-8226 leukemia; 105% in the experiment on OVCAR-8 ovarian; 106% in the experiment with OVCAR-5 ovarian; 116% in the experiment with OVCAR-4 ovarian; 99.5% in the experiment on SK-OV-3 ovarian. Besides, the growth in the experiment with IGROV1 ovarian was 100%; in the experiment with OVCAR-3 ovarian it was 105%; in the experiment with HS 578T breast it was 104%; in the experiment with NCI/ADR-RES ovarian, 110%; in the experiment with T-47D breast, 73.8%; in the experiment with BT-549 breast, 104%. Moreover, the growth with MDA-MB-435 melanoma was 102%; with SW-620 colon it was 100%; in the experiment with MCF7 breast, 99.5%; with HCT-116 colon, 102%; in the experiment on HCC-2998 colon, 109%; in the experiment with KM12 colon, 101%.

Take `CC(Oc1ccc(Cl)cc1)c1ccccc1` (centres undefined): the growth was 99.1% in the experiment with SR leukemia; 101% in the experiment with RPMI-8226 leukemia; 110% in the experiment with OVCAR-8 ovarian; 103% in the experiment with OVCAR-5 ovarian; 103% with OVCAR-4 ovarian; 103% in the experiment with SK-OV-3 ovarian. Moreover, the growth with IGROV1 ovarian was 96%; in the experiment on OVCAR-3 ovarian, 107%; in the experiment with HS 578T breast, 104%; in the experiment with NCI/ADR-RES ovarian it was 103%; in the experiment with T-47D breast, 95.7%; with BT-549 breast, 114%. The growth in the experiment with MDA-MB-435 melanoma was 101%; in the experiment on SW-620 colon, 96.4%; in the experiment on MCF7 breast, 102%; in the experiment with HCT-116 colon, 98.9%; in the experiment on HCC-2998 colon it was 115%; in the experiment on KM12 colon, 103%.

Turning to `COC(=O)[C@]12CC[C@@H](C)[C@H](C)[C@@H]1C1=CC[C@@H]3[C@@]4(C)C/C(=N\O)[C@H](O)[C@@]5(C)COC(=C45)C[C@@]3(C)[C@]1(C)CC2`, the growth in the experiment with SR leukemia is -39.2% (active); in the experiment with RPMI-8226 leukemia, -41% (active); in the experiment on OVCAR-8 ovarian, -78.3% (active); in the experiment on OVCAR-5 ovarian, -75.4% (active); in the experiment with OVCAR-4 ovarian, -79.1% (active); with SK-OV-3 ovarian, -91.9% (active). Also, the growth in the experiment with IGROV1 ovarian was -58.4% (active); in the experiment with OVCAR-3 ovarian it was -98.1% (active); in the experiment with HS 578T breast it was -33.6% (active); in the experiment with NCI/ADR-RES ovarian it was -62.5% (active); in the experiment with T-47D breast it was -84.6% (active); in the experiment on BT-549 breast, -79.8% (active). Also, the growth in the experiment with MDA-MB-435 melanoma was -84% (active); with SW-620 colon it was -64.5% (active); in the experiment with MCF7 breast, -71.1% (active); in the experiment on HCT-116 colon, -84.8% (active); in the experiment with HCC-2998 colon, -89.4% (active); in the experiment on KM12 colon, -80.9% (active).

Turning to `COc1cc(Cn2c(-c3ccccc3)cc3c2-c2oncc2CC3)cc(OC)c1`, the growth in the experiment on SR leukemia was 2.06% (active); in the experiment on RPMI-8226 leukemia it was 34.8%; with OVCAR-8 ovarian, 21.7%; in the experiment on OVCAR-5 ovarian, 42.6%; in the experiment with OVCAR-4 ovarian, 51.8%; in the experiment with SK-OV-3 ovarian it was 0.474% (active). In addition, the growth was 7.96% (active) in the experiment on IGROV1 ovarian; -47.1% (active) in the experiment on OVCAR-3 ovarian; -6.35% (active) in the experiment on HS 578T breast; -19.5% (active) in the experiment with NCI/ADR-RES ovarian; 45.8% in the experiment on T-47D breast; 8.36% (active) with BT-549 breast. Also, the growth in the experiment on MDA-MB-435 melanoma was -39.5% (active); in the experiment on SW-620 colon it was 23.8%; in the experiment with MCF7 breast, 14.1%; in the experiment on HCT-116 colon, 6.79% (active); in the experiment with HCC-2998 colon it was 17.4%; in the experiment with KM12 colon it was 10.2%.
